HT1080 IDH1KD tx: HT-1080 IDH1 knockdown cell toxicity (counter line). Potency, µM (series often up to 46.1 µM), without a hit: at the top dose activity, negative = toxicity, hits mostly cytotoxic. 360,000 compounds, 2% hits. HT-1080 IDH1 knockdown viability, ATP luminescence, 48 h;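 note: 0% = DMSO wells and -100% = cell-free medium wells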
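CellTiter-Glo luminescence after 48 h compound exposure at 37 degrees C of IDH1-knockdown HT-1080 cells in 5% FBS RPMI. %Activity scaled between DMSO wells and cell-free media wells, with curves fitted and assigned curve classes.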
TGFb inhibitor: blocks TGF-b signaling. Potency, µM (highest dose often 46.1 µM), for inactives: at the highest dose activity, negative = inhibition, actives largely listed as inhibitors. 410,000 compounds, 1.2% hits. HepG2 CAGA-GFP TGF-b/SMAD3 reporter, GFP fluorescence, 18 h; TGF-beta stimulated, 500 pg/mL final; note: % is set by controls: 0 for no effect and ±100 for the full control effect; nearly all actives have a fitted effect of over 65% in size
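Per well, imaged GFP fluorescence of HEPG2 CAGA-GFP cells gives the signal; cells get compound, then TGF-beta (500 pg/mL final), 18 h at 37 degrees C; %Activity versus -TGF-beta and +DMSO controls.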
ATXN2 expr inh: ATXN2 expression inhibition; 360,000 compounds, 0.72% hits; Potency, µM (top dose mostly 57 µM), inactives show top-dose activity change, negative = inhibition, hits mostly inhibitors; HEK-293 ATXN2-luciferase reporter, luminescence, 24 h; note: % is set by controls: 0 for no effect and ±100 for the full control effect; nearly all actives have a fitted effect of over 55% in size
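qHTS (up to 57 uM final) was run with 24 h compound exposure of reporter cells at 37 °C. Each well was multiplexed: SteadyGlo luminescence measured ATXN2-luciferase expression after a fluorogenic Gly-Phe-AFC viability readout (25 uM final).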
S2 tox: reduces viability in counter-screen for ATXN expression inhibitors; S2 cells (HEK-293 line with an ATXN2-luciferase reporter) viability, CellTiter-Fluor protease fluorescence, 24 h; Potency, µM (highest dose often 56.7 µM), actives largely listed as cytotoxic; 400,000 compounds, 0.49% hits; note: nearly all actives have a fitted effect of over 40% in size
HT1080-NT tox: kills 2HG-producing HT-1080-NT fibrosarcoma cells; HT-1080-NT fibrosarcoma viability, CellTiter-Glo ATP luminescence, 48 h; Potency, µM (series often up to 46.1 µM), for inactives: at the top dose activity, negative = less viability, hits mostly cytotoxic; 360,000 compounds, 1.6% hits;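 note: NT is the 2HG producing partner of a matched IDH1 knockdown line; 0% = DMSO-treated cells and -100% = media-only wells without cells; nearly all actives have a fitted effect of over 55% in size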
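Viability by CellTiter-Glo luminescence after 48 h compound exposure at 37C of HT-1080-NT cells (750/well, RPMI, 5% FBS). % activity scaled between DMSO wells and medium-only wells, then curve-fitted and categorized by curve class.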
HepG2 tox-1: counter-screen for TGF-b inhibitors: cytotoxicity in HepG2 cells. Potency, µM (titrated, usually from 46.1 µM), for the others: at the highest dose activity change, negative = cytotoxicity, most hits filed as cytotoxic. 410,000 compounds, 0.76% hits. HepG2 CAGA-GFP viability, ATP luminescence, 18 h. AID 588856
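CellTiter-Glo luminescence gave cytotoxicity after 18 hours at 37 degrees C. The cells were HepG2 CAGA-GFP in 1% FBS DMEM, stimulated with 500 pg/mL TGF-beta after compound addition. %Activity was normalised to no-cell wells (complete cell-killing) and DMSO (no toxicity), and curves were fitted and classified.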
TGFb confirm: TGF-b pathway inhibition, cherry-pick retest. HepG2 CAGA-GFP TGF-b reporter, GFP fluorescence, 18 h; cells stimulated with TGF-beta, 500 pg/mL. Potency, µM (highest dose often 46.1 µM), for inactives: at the top dose activity, negative = inhibition, most hits filed as inhibitors. 1,600 compounds, 63% hits. shares compounds with TGFb inhibitor; note: % is set by controls: 0 for no effect and ±100 for the full control effect; nearly all actives have a fitted effect of over 65% in size
HepG2 tox-2: HepG2 cytotoxicity, TGF-b inhibitor counterscreen. AID 720535. 1,600 compounds, 27% hits. HepG2 CAGA-GFP viability, ATP luminescence, 18 h; cells stimulated with TGF-beta, 500 pg/mL. shares compounds with TGFb inhibitor. Potency, µM (series often up to 46.1 µM), inactives show top-dose activity, negative = cytotoxicity, usual class: inhibitors; note: % is set by controls: 0 for no effect and ±100 for the full control effect; nearly all actives have a fitted effect of over 70% in size
CCL64 TGFb inh: blocks TGF-b signaling in CCL64 reporter cells. shares compounds with TGFb inhibitor. CCL64 CAGA-GFP reporter, TGF-b stimulated, GFP fluorescence, 18 h. Potency, µM (top dose mostly 46.1 µM), without a hit: at the top dose activity, negative = inhibition, hits mostly inhibitors. 1,600 compounds, 41% hits. AID 720536; note: nearly all actives have a fitted effect of over 65% in size
TGFb COP inh: validation of TGF-b inhibitors in HepG2 COP promoter reporter | Potency, µM (titrated, usually from 46.1 µM), for the others: top-dose activity, negative = inhibition, most hits filed as inhibitors | shares compounds with TGFb inhibitor | 1,600 compounds, 3% hits | HepG2 COP-GFP TGF-b reporter, GFP fluorescence, 18 h; cells stimulated by added recombinant TGF-beta; note: nearly all actives have a fitted effect of over 70% in size
An asterisk follows results filed as active; i = inactive; ? = inconclusive; nt = no result given; ! = not active in a repeat; [ ] = dose if it differs, or a comment. An excerpt weighted towards active compounds, which were near 3.8% of everything screened. Calls come from the whole dose curve; as a rule, active = well fitted curve in the direction sought with a large enough effect; inconclusive = small, poorly fitted or top-dose-only effect, or another doubt; inactive = no such curve, though single readings can be large; an effect the other way counts as inactive or inconclusive. Potency is the fitted concentration of half-maximal effect.

SMILES | HT1080 IDH1KD tx | TGFb inhibitor | ATXN2 expr inh | S2 tox | HT1080-NT tox | HepG2 tox-1 | TGFb confirm | HepG2 tox-2 | CCL64 TGFb inh | TGFb COP inh
COc1cc(OC)cc(C(=O)NCCCCCCNC(=O)c2cc(OC)cc(OC)c2)c1 | -2% | -81% | 3% | i | -7% | -31% | -12% | -7% | 6% | 3%
CCCc1cc(-c2[nH]ncc2-c2ccc(C(=O)OCC)o2)c(O)cc1O | ? | 10µM* | -29% | ? | ? | 20µM* | -14% | 7% | ? | 1%
O=C(c1ccc2c(Cl)c3c(nc2c1)CCCC3)N1CCN(c2ccccc2F)CC1 | nt | 15% | 4% | i | nt | 16% | nt | nt | nt | nt
CN(C)c1ccc(/C=C2\C=Cc3ccccc32)cc1F | nt | 6% | nt | nt | nt | -27% | nt | nt | nt | nt
O=C(c1cc(-c2ccccc2)n[nH]1)N1CCc2c([nH]c3ccccc23)C1c1ccccn1 (stereo not given) | ? | 20µM* | ? | ? | ? | -26% | 15µM* | ? | ? | 20%
O=C(Nc1ccc(F)cc1)c1nc(S(=O)(=O)Cc2ccccc2)ncc1Cl | 15µM* | 5µM* | ? | nt | 23µM* | 7.1µM* | 3.3µM* | 15µM* | 2.6µM* | ?
CC(=O)Oc1ccc(N(C(C)=O)S(=O)(=O)c2cccs2)c2ccccc12 | 18µM* | 10µM* | 25µM* | ? | ? | -82% | ? | 1% | ? | 12%
Cc1nc(N2CCc3ccccc3C2)[nH]c(=O)c1Cc1ccccc1 | 3% | 13% | 8% | i | 4% | 5% | nt | nt | nt | nt
CCOC1=CC2=C(C(=O)C(Cl)=CC2=O)[C@@H]2CN(S(=O)(=O)c3ccc(C)cc3)[C@@H](c3ccccc3)[C@H]12 | ? | 11µM* | ? | ? | ? | -28% | 4.1µM* | ? | 5.2µM* | 17%
COc1ccc2sc(-c3ccccc3OC)c(-c3ccc(OCCN4CCOCC4)cc3)c2c1 | -25% | -2% | -6% | i | -19% | 1% | nt | nt | nt | nt
C[C@H]1[C@H](NC(=O)/C(=N/OC(C)(C)C(=O)O)c2csc(N)n2)C(=O)N1S(=O)(=O)O (stereo in doubt) | nt | nt | 16% | i | nt | nt | nt | nt | nt | nt
Cc1ccc2nc(-c3ccccn3)c(Nc3ccccc3C)n2c1 | 13µM* | 3.2µM* | 4.5µM*! | ? | 13µM* | -23% | 8.2µM* | ? | ? | 33%
O=C(c1cc([N+](=O)[O-])ccc1N1CCOCC1)N1CCOCC1 | 3% | -2% | -2% | i | 1% | 5% | nt | nt | nt | nt
O=C1Nc2ccccc2N=C(c2ccc3c(c2)OCO3)C1N(C(=O)c1ccc2ccccc2c1)C1CC1 (stereo not given) | ? | 13µM* | 2% | ? | ? | 0% | 23µM* | ? | 16µM* | 51%
COc1cc(NC(=O)C(c2ccccc2)c2ccccc2)c(C(=O)O)cc1OC | 1% | 25% | nt | i | 0% | 25% | nt | nt | nt | nt
COc1ccc(NC(=O)Cc2ccc(Cl)c(Cl)c2)cn1 | -2% | -14% | nt | i | -4% | -11% | nt | nt | nt | nt
CCCCCCCC/C=C\CCCCCCCC(=O)NCc1ccc(O)c(OC)c1 | nt | nt | -26% | i | nt | nt | nt | nt | nt | nt
Cc1ccccc1CS(=O)(=O)c1ncc(Cl)c(C(=O)Nc2ccc(F)cc2)n1 | ? | 10µM* | nt | nt | ? | 22µM* | ? | ? | 3.7µM* | ?
CCOC(=O)c1c(C)oc2c1cc(O)c1ccccc12 | -7% | -2% | 81% | i | -5% | -6% | nt | nt | nt | nt
Cc1ccc(NC(=O)c2cc(S(=O)(=O)NCCC3=CCCCC3)ccc2F)cc1F | ? | ? | ? | ? | ? | -82% | nt | nt | nt | nt
O=Cc1ccc2[nH]ccc2c1 | nt | -30% | nt | nt | nt | -12% | nt | nt | nt | nt
CC(=O)Nc1ccc(NC2=C/C(=N/S(=O)(=O)c3cccs3)c3ccccc3C2=O)cc1 | 9.2µM* | 5µM* | 16µM* | 10µM* | 16µM* | 6.3µM* | 2.6µM* | 3.3µM* | 9.2µM* | 5.2µM*
CCOC(=O)c1c(O)c2cc(Cl)ccc2n(CC)c1=O | 8% | -1% | -4% | i | 6% | -18% | nt | nt | nt | nt
COc1ccc(CNC(=O)C[C@H]2C[C@H](C(=O)N3CCCCC3)[C@@]3(CCc4ccccc4)c4[nH]c5ccc(Cl)cc5c4CCN3C2=O)cc1OC | 1% | 6.3µM* | -3% | ? | 3% | -3% | 8.2µM* | -17% | 6.5µM* | 33%
COc1ccc2cc(CNc3ccc(C)cc3)c(=O)n(CC(=O)Nc3ccc(OC)c(Cl)c3)c2c1 | nt | 0% | 20% | i | nt | -4% | nt | nt | nt | nt
O=C(Nc1ccc(N2CCN(C(=O)c3ccc(Cl)cc3)CC2)cc1)c1ccc([N+](=O)[O-])o1 | 2.6µM* | 7.1µM* | -8%[11.3 µM] | ? | 10µM* | 13µM* | 6.5µM* | 16µM* | ? | ?
CCCCCN(CCCCC)c1ccc(/C=C/c2ccnc3ccccc23)cc1 | nt | -4% | nt | nt | nt | -9% | nt | nt | nt | nt
O=C(COC(=O)c1ccc2ccccc2n1)Nc1cccc(S(=O)(=O)NC2=NCCCCC2)c1 | -6% | -2% | nt | i | -8% | -75% | nt | nt | nt | nt

From PubChem BioAssay
